± gives the standard deviation of the averaged measurements.
System: AmpC beta-lactamase (E. coli)
Experiment: AmpC inhibition relative to DMSO; higher = more inhibition
Protocol: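 Aggregation counter-screen: inhibition of E. coli AmpC beta-lactamase (5 nM, nitrocefin substrate, 50 mM sodium phosphate pH 7.0, RT, 5 min) by KAT inhibitors at 4, 11, 33 and 100 uM, with or without 0.01% Triton X-100. Percent inhibition is relative to DMSO controls. Four technical replicates.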

[1] = 4 µM, detergent: 0.01% Triton X-100
[2] = 11 µM, detergent: 0.01% Triton X-100
[3] = 33 µM, detergent: 0.01% Triton X-100
[4] = 100 µM, detergent: 0.01% Triton X-100
[5] = 100 µM, detergent: no detergent

Compound	AmpC inhibition [1] [%]	AmpC inhibition (4 µM, detergent: no detergent) [%]	AmpC inhibition [2] [%]	AmpC inhibition (11 µM, detergent: no detergent) [%]	AmpC inhibition [3] [%]	AmpC inhibition (33 µM, detergent: no detergent) [%]	AmpC inhibition [4] [%]	AmpC inhibition [5] [%]
COC1=CC=C(S(=O)(O/N=C2C=C(C(C(C)=C\2)=O)C)=O)C=C1	2.45 ± 1.2	-3.63 ± 5.6	6.48 ± 2.3	3.85 ± 1.5	6.35 ± 3.8	0.996 ± 9.5	8.37 ± 3.3	-1.7 ± 3.7
CC1=NN(c2ccc(C(=O)O)cc2)C(=O)/C1=C\c1ccc(-c2cc(C)c(C)cc2[N+](=O)[O-])o1	1.81 ± 2.9	-0.0252 ± 5.8	8.78 ± 2.2	-41.4 ± 11	5.34 ± 3.4	-43.6 ± 23	5.65 ± 3.5	4.46 ± 2.3
CC(C)([C@](C1=O)(C2=O)C/C=C(C)\C)[C@@H](C[C@]31C[C@@H](C(C)(OC3=C2C(C4=CC(O)=C(C=C4)O)=O)C)C/C=C(C)\C)C/C=C(C)\C	8.42 ± 5.3	13.3 ± 3.5	4.79 ± 3.2	90 ± 9.4	4.67 ± 6.9	93.15 ± 0.89	2.77 ± 1.7	92.3 ± 0.78
O=C(O[C@@H]1Cc2c(O)cc(O)cc2O[C@@H]1c1cc(O)c(O)c(O)c1)c1cc(O)c(O)c(O)c1	9.27 ± 1.3	11.2 ± 18	4.89 ± 2	16 ± 3.1	4.57 ± 1.2	19.6 ± 14	1.23 ± 6.1	30.2 ± 1.1
Cl.Cl.O=C(O)Cn1nnc(-c2ccc(CN(CCCCOc3ccc(CN4CCCC4)cc3)CCc3ccccc3)cc2)n1	7.51 ± 5.3	-18.8 ± 5	6.13 ± 8.3	-17.6 ± 4.2	3.69 ± 2.6	-26.9 ± 12	11 ± 6.5	5.89 ± 17
